High-throughput results (PubChem BioAssay)
Compounds with a hit are over-represented: about 0.35% of the library has one in this group of screens.
Vif-APOBEC3F blk: qHTS for Inhibitors of Vif-A3F Interactions: qHTS; Potency, µM (titrated, usually from 46.1 µM), for the others: at the highest dose activity, negative = active; HeLa A3F-eYFP + Vif (tagged APOBEC3F with the HIV-1 protein that degrades it), YFP fluorescence increase; 390,000 compounds, 0.2% hits; further: % of control where 0% means no effect; nearly all actives have a fitted effect of over 65% in size
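HeLa cells stably expressing A3F-eYFP plus Vif, plated and incubated overnight at 37 deg C, then exposed to compounds overnight at 37 deg C. Blocked degradation read as raised yellow fluorescence (Ex 488/Em 500-530).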
GRP78 ERSR act: qHTS for Inducers of the Endoplasmic Reticulum Stress Response (ERSR) in Human Glioma: qHTS. 420,000 compounds, 0.02% hits. U87-MG GRP78 promoter luciferase reporter, 16 h. Potency, µM, without a hit: at the top dose activation, actives largely listed as activators; further: series mostly up to about 76 µM; % of control where 0% means no effect; nearly all actives have a fitted effect of over 35% in size
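Stably transfected U87-MG human glioma cells carrying a GRP78-based luminescent sensor were seeded at 1000 cells/well, pin-dosed with compounds and incubated 16 h. Luciferase reagent was then added, and end-point luminescence was read after 10 min at room temperature.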
Vif-A3G inh: qHTS for Inhibitors of Vif-A3G Interactions: qHTS; DNA dC->dU-editing enzyme APOBEC-3G (Homo sapiens), Q9HC16; HeLa A3G-eYFP + Vif (tagged APOBEC3G with the HIV-1 protein that degrades it), YFP fluorescence, overnight; Potency, µM (highest dose often 46.1 µM), without a hit: at the highest dose activity, negative = active, actives largely listed as inhibitors; 410,000 compounds, 0.076% hits; AID 602310, 2012; further: on the % scale 0 is the no-effect control and ±100 the full control effect; nearly all actives have a fitted effect of over 60% in size
Target sequence (Q9HC16 whole entry, looked up): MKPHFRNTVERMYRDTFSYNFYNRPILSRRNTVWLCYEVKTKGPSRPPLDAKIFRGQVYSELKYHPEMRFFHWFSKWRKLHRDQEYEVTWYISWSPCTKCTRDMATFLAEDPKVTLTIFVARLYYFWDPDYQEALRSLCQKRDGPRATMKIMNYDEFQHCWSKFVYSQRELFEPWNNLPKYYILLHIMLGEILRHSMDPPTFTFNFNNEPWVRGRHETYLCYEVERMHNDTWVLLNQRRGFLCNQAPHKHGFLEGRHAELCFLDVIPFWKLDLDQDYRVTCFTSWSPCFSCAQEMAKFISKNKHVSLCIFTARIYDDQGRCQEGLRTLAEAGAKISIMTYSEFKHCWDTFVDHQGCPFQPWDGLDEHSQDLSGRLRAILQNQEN
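Read-out is eYFP fluorescence (Ex 488/Em 500-530) from Vif-expressing HeLa A3G-eYFP cells; more signal means A3G escaped Vif-mediated degradation. Cells plated overnight, compound pinned in, incubated overnight at 37 deg C.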
Epigenetic derep: Quantitative High-Throughput Screen for Regulators of Epigenetic Control; Potency, µM (top dose mostly 53.9 µM), for the others: at the top dose GFP activation, hits mostly activators; murine LDR cells, GFP reporter derepression, 30 h; 280,000 compounds, 0.2% hits; further: % of control where 0% means no effect; nearly all actives have a fitted effect of over 60% in size
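Derepression of a silenced CMV-GFP reporter in murine LDR cells is scored by enumerating GFP-positive cells with a laser-scanning microplate cytometer after 30 hours of treatment at 37 C.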
Active calls of the source: *; i = inactive; ? = inconclusive; . = no result given; [ ] = remark or other dose. The call rests on the fitted dose curve; in most records, active means well fitted curve in the direction sought with a large enough effect; inconclusive means small, poorly fitted or top-dose-only effect, or another doubt; inactive means no such curve, though single readings can be large; an effect the other way counts as inactive or inconclusive. Potency means the concentration at half of the fitted maximal effect.

SMILES | Vif-APOBEC3F blk | GRP78 ERSR act | Vif-A3G inh | Epigenetic derep
c1ccc2c(c1)ncc1cccn12 | -2% | -1% | 1% | -3%
OC[C@@H]1CN(CCNc2ccccc2)C[C@H](n2cnc3c(NCc4ccncc4)ncnc32)O1 | . | -2% | -2% | .
O=C(NCc1ccco1)c1cccc2c1C(=O)c1ccc(N3CCC(Cc4ccccc4)CC3)cc1S2(=O)=O | 10µM* | -3% | ? | .
COc1ccc(/C=C2\SC(=S)N(CC3CCCO3)C2=O)cc1 (centres undefined) | 8% | 7% | 0% | 0%
O=c1c[n+]([O-])c2ccccc2n1OCc1c(F)cccc1F | -1% | -3% | ? | 13µM*
O=c1c2cn(Cc3ccccc3)c3ccccc3c-2nn1Cc1ccc(F)cc1Cl | -5% | -2% | -1% | .
COc1cc(Br)c(C[N+]2(CCOCCC3CCC4CC3C4(C)C)CCOCC2)cc1OC (centres undefined) | . | -6% | . | .
COCCNC(=S)N/N=C(\C)c1ccc2cc(OC)ccc2c1 | -1% | -2% | -14% | 7.9µM*
COc1ccc2oc(=O)c(-c3nc4ccccc4o3)cc2c1 | 13µM* | 9% | ? | 0%
CCOc1cc(/C=C2\CCC/C(=C\c3cc(Cl)c(O)c(OCC)c3)C2=O)cc(Cl)c1O | ? | -15% | 3.2µM* | ?
CCOC(=O)c1c(/N=C/N(C)C)sc(/C=N/Nc2ccccc2)c1-c1ccc(Cl)cc1 | -4% | -3% | -20% | 11µM*
COc1cc(Nc2nn(-c3ccc(OC(F)(F)F)cc3)nc2C(C)=O)cc(OC)c1 | 0% | -3% | -6% | -2%
Cc1ccc2c(Sc3ccc(Cl)cc3)c(C(=O)N3CCCCC3)[nH]c2c1 | -5% | 4% | 1% | 2%
BrC(=C\c1ccccc1)/C=N/N1CCN(c2ccccn2)CC1 | 1% | -1% | 0% | 22µM*
O=C1c2cccc3c([N+](=O)[O-])ccc(c23)C(=O)N1c1ccccn1 | 13µM* | -17% | 12% | 1%
CC1CCN(c2ccc3c(c2)S(=O)(=O)c2cccc(C(=O)NCc4cccc(F)c4)c2C3=O)CC1 | ? | -4% | 20µM* | .
CCc1ccc(CNC(=O)CCn2ccc3cc(S(=O)(=O)N4CCCC4)ccc32)cc1 | 7% | -5% | -5% | .
CSc1ccc(CCNc2ncnc3onc(-c4ccc(Cl)cc4)c23)cc1 | -2% | -5% | 11% | -1%
Cc1cc(N=Cc2c(O)n(-c3ccc4c(c3)OCO4)c(=O)c3ccccc23)ccn1 | 25µM* | -6% | ? | ?
Cc1ccc(NC(=O)c2cccc(-n3cnnn3)c2)cc1Cl | 5% | -2% | -7% | .
CC(C)N1CCc2c(sc(NC(=O)c3nc4ccccc4s3)c2C(N)=O)C1 | ? | -7% | -15% | -4%
CCOC(=O)c1c(C)n(-c2ccccc2)c2ccc(O)cc12 | 0% | -7% | -4% | -1%
CCCn1c(=N)n(CC(=O)c2ccc([N+](=O)[O-])cc2)c2ccccc21 | ? | -4% | -3% | ?
N#CC1=C(S)N(c2ccccc2)C(c2ccc(-c3cccc(Cl)c3)o2)NC1=O (centres undefined) | 7.1µM* | 4% | -6% | 4%
Cc1[nH]c2ccccc2c1/C=C/C(=O)c1ccccc1 | 28µM* | 7% | ? | ?
SMILES | Vif-APOBEC3F blk | GRP78 ERSR act | Vif-A3G inh | Epigenetic derep
O=C(c1ccccc1)C1C(=O)c2ccccc2C1=O | 35µM* | -1% | ? | ?
CCc1cccc2cc3c(N)c(C(=O)Nc4ccc(S(=O)(=O)N5CCCC5)cc4)sc3nc12 | ? | -3% | 3.5µM* | 11µM*
CCn1ccnc1CN1CCCC(C(=O)c2ccc3cc(OC)ccc3c2)C1 (centres undefined) | ? | -4% | 0% | 0%
COc1cnc(-c2ccccn2)nc1Oc1ccccc1Cl | 2% | 4% | 2% | 2%
COc1ccc2c(C(=S)N(C)CC(=O)O)cccc2c1C(F)(F)F | . | -2% | . | .
COc1ccc(-c2cnnc(N/N=C/c3ccc(O)cc3)n2)cc1 | -5% | 18% | -23% | 6%
CCN1C/C(=C/c2ccc(N3CCOCC3)cc2)C(=O)/C(=C/c2ccc(N3CCOCC3)cc2)C1 | 25µM* | -4% | 10µM* | ?
CCOc1ccc(NC(=O)/C(C#N)=C/c2ccc(N3CCCC3)c(C)c2)cc1 | 2.5µM* | -2% | 4µM* | 1%
COc1ccc(N(C)S(=O)(=O)c2ccc3c(c2)n(C)c(=O)c(=O)n3C)cc1 | -1% | -1% | 1% | -1%
Cc1ccc(NCC(=O)N=Nc2c(O)[nH]c3ccc([N+](=O)[O-])cc23)cc1 | ? | 40µM* | -7% | 3%
COc1ccc(CNC(=O)c2ccc(Cn3nc(C)c([N+](=O)[O-])c3C)o2)cc1 | 7% | -3% | -9% | 4.5µM*
Cc1ccc(NC(=O)C2(c3cccs3)CCOCC2)cc1Cl | -6% | -2% | -9% | 1%
COc1cc(C(=O)Nc2sc3c(c2C#N)CCN(C(C)=O)C3)cc(OC)c1OC | -4% | -3% | ? | 0%
O=C(N/N=C/c1ccccn1)c1cc(-c2ccc(Br)cc2)nc2ccccc12 | -1% | -4% | -3% | ?
O=C(NCc1cccc(F)c1)c1cccc2c1C(=O)c1ccc(N3CCCC3)cc1S2(=O)=O | ? | -3% | ? | .
O=C/C(=C\Nc1ccccn1)c1nc2ccccc2o1 | 28µM* | 3% | ? | 9%
CCOCCCNc1nc2c(C)cccn2c(=O)c1/C=C1\SC(=S)N(CC(C)C)C1=O | ? | -3% | -28% | 12%
O=C(COC(=O)Cc1ccccc1F)NC(=O)NC1CCCC1 | 4% | -4% | 3% | .
Cc1ccc(CNC(=O)c2ccc3c(c2)NC(=O)C(CS(=O)(=O)Cc2cccc(C)c2)N3)cc1 (centres undefined) | 22µM* | -1% | -13% | ?
CCn1cc(CNC(=O)c2cc(-c3ccc(C)cc3)nc3ccc(Br)cc23)c(C)n1 | ? | 3% | -21% | 16µM*
CCCCNc1c(-c2ccc(SC3CCCCC3)cc2)nc2cnccn12 | ? | 13% | 3.2µM* | .
CCOC(=O)c1sc(NC(=S)NC(=O)c2ccco2)nc1C | 22µM* | -7% | -1% | -1%
CCOC(=O)c1ccc(NC(=O)CSc2nc(-c3cccs3)cc(C(F)(F)F)c2C#N)cc1 | 4µM* | -1% | ? | 10µM*
COCc1c(C(=O)N2CCN(C)CC2)cnn1-c1ncc2c(n1)-c1ccccc1CCC2 | . | -3% | . | .
COc1cnc(-c2ccccn2)nc1Oc1ccc(F)cc1F | 11µM* | 5% | -1% | 0%
